Measured values from PubChem BioAssay AID1159580 (chemical genetic matrix, 2015).
Values joined by “and” are separate entries in the source; they are usually repeats but may differ in a detail not shown here. Equal entries are not always repeated. Hit rate of the full screen: of about 5,500 compounds, about 2,000 (36%) were called active. Not shown: some 18% with an inconclusive outcome. The list shows a part of the results. Values without a mark were called inactive. No stated cut-off is given here; in the data, active means normalized growth mostly below about 0.91 (no sharp cut-off); inconclusive means no clear call, values can overlap the other calls; inactive means mostly above about 0.92.

Assay: chemical genetic growth profiling, strain panel (AID 1159580);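 further: tested at 20 µM; growth read once vehicle control cultures reached saturation at 30 °C; 1 = growth at the plate median or of vehicle wells; lower values mean less growth of the strain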
Conditions: S. cerevisiae deletion strains, growth OD

SMILES: COC(=O)c1c(OC)cc2c(c1C)Oc1c(Cl)c(O)c(Cl)c(C)c1C(=O)O2
- normalized growth (locus YAL013W, strain DEP1, active compounds read low): 0.879 (active)
- normalized growth (locus YAL021C, strain ccr4, active compounds read low): 0.99
- normalized growth (locus YAL026C, strain drs2, active compounds read low): 0.99
- normalized growth (locus YAL030W, strain snc1, active compounds read low): 0.977
- normalized growth (locus YBL061C, strain skt5, active compounds read low): 0.993
- normalized growth (locus YBR009C, strain hhf1, active compounds read low): 0.993
- normalized growth (locus YBR021W, strain FUR4, active compounds read low): 1.02
- normalized growth (locus YBR023C, strain chs3, active compounds read low): 0.988
- normalized growth (locus YBR171W, strain sec66, active compounds read low): 0.985
- normalized growth (locus YBR229C, strain ROT2, active compounds read low): 0.909 (active)
- normalized growth (locus YBR231C, strain swc5, active compounds read low): 0.989
- normalized growth (locus YBR279W, strain paf1, active compounds read low): 0.992
- normalized growth (locus YCL011C, strain gbp2, active compounds read low): 0.986
- normalized growth (locus YCL016C, strain dcc1, active compounds read low): 0.99
- normalized growth (locus YCL029C, strain bik1, active compounds read low): 0.925
- normalized growth (locus YCL069W, strain vba3, active compounds read low): 1
- normalized growth (locus YCR088W, strain abp1, active compounds read low): 0.975
- normalized growth (locus YDL005C, strain med2, active compounds read low): 1
- normalized growth (locus YDL035C, strain GPR1, active compounds read low): 0.906
- normalized growth (locus YDL040C, strain nat1, active compounds read low): 0.98
- normalized growth (locus YDL074C, strain BRE1, active compounds read low): 0.838
- normalized growth (locus YDL101C, strain DUN1, active compounds read low): 0.912
- normalized growth (locus YDL134C, strain PPH21, active compounds read low): 0.935
- normalized growth (locus YDL185W, strain tfp1, active compounds read low): 0.937
- normalized growth (locus YDL192W, strain arf1, active compounds read low): 0.949
- normalized growth (locus YDR001C, strain nth1, active compounds read low): 0.986
- normalized growth (locus YDR069C, strain doa4, active compounds read low): 0.968
- normalized growth (locus YDR101C, strain arx1, active compounds read low): 0.965
- normalized growth (locus YDR137W, strain rgp1, active compounds read low): 0.946
- normalized growth (locus YDR150W, strain NUM1, active compounds read low): 0.896 (active)
- normalized growth (locus YDR159W, strain sac3, active compounds read low): 0.963
- normalized growth (locus YDR162C, strain NBP2, active compounds read low): 0.82 (active)
- normalized growth (locus YDR195W, strain ref2): 1.09
- normalized growth (locus YDR297W, strain sur2, active compounds read low): 0.981
- normalized growth (locus YDR318W, strain mcm21, active compounds read low): 0.924
- normalized growth (locus YDR334W, strain swr1, active compounds read low): 1.01
- normalized growth (locus YDR335W, strain msn5, active compounds read low): 1
- normalized growth (locus YDR388W, active compounds read low): 0.947
- normalized growth (locus YDR392W, strain spt3, active compounds read low): 0.965
- normalized growth (locus YDR502C, strain sam2, active compounds read low): 0.919 (active)
- normalized growth (locus YEL003W, strain gim4, active compounds read low): 0.986
- normalized growth (locus YEL037C, strain rad23, active compounds read low): 0.991
- normalized growth (locus YEL061C, strain CIN8 (second series), active compounds read low): 0.988
- normalized growth (locus YEL061C, strain CIN8, active compounds read low): 0.931
- normalized growth (locus YER015W, strain faa2, active compounds read low): 0.991
- normalized growth (locus YER016W, strain bim1, active compounds read low): 0.988
- normalized growth (locus YER110C, active compounds read low): 0.929
- normalized growth (locus YER111C, strain swi4, active compounds read low): 0.991
- normalized growth (locus YER155C, strain BEM2 (second series), active compounds read low): 0.997
- normalized growth (locus YER155C, strain BEM2, active compounds read low): 0.949
- normalized growth (locus YER167W, strain BCK2, active compounds read low): 0.932
- normalized growth (locus YFR010W, strain ubp6, active compounds read low): 0.982
- normalized growth (locus YGL078C, strain dbp3, active compounds read low): 1
- normalized growth (locus YGL086W, strain mad1, active compounds read low): 0.954
- normalized growth (locus YGL167C, strain pmr1, active compounds read low): 0.954
- normalized growth (locus YGL173C, strain kem1, active compounds read low): 0.985
- normalized growth (locus YGL227W, strain vid30, active compounds read low): 0.991
- normalized growth (locus YGL240W, strain doc1, active compounds read low): 0.993
- normalized growth (locus YGL248W, strain PDE1, active compounds read low): 0.932
- normalized growth (locus YGL253W, strain hxk2, active compounds read low): 0.997
- normalized growth (locus YGR078C, strain PAC10, active compounds read low): 0.886
- normalized growth (locus YGR135W, strain pre9, active compounds read low): 0.917
- normalized growth (locus YGR229C, strain SMI1, active compounds read low): 0.852
- normalized growth (locus YGR252W, strain gcn5, active compounds read low): 1.04
- normalized growth (locus YHR013C, strain ard1, active compounds read low): 1.03
- normalized growth (locus YHR027C, strain rpn1, active compounds read low): 0.997
- normalized growth (locus YHR030C, strain SLT2, active compounds read low): 0.951 and 0.911
- normalized growth (locus YHR079C, strain IRE1 (second series), active compounds read low): 0.943
- normalized growth (locus YHR079C, strain IRE1, active compounds read low): 0.939
- normalized growth (locus YHR094C, strain hxt1, active compounds read low): 0.948
- normalized growth (locus YHR129C, strain ARP1, active compounds read low): 0.955
- normalized growth (locus YHR142W, strain chs7, active compounds read low): 0.994
- normalized growth (locus YHR200W, strain rpn10, active compounds read low): 0.938
- normalized growth (locus YIL066C, strain RNR3, active compounds read low): 0.899
- normalized growth (locus YIL073C, strain SPO22, active compounds read low): 0.969
- normalized growth (locus YIL125W, strain kgd1, active compounds read low): 0.986
- normalized growth (locus YIR030C, strain dcg1, active compounds read low): 0.925 (active)
- normalized growth (locus YJL092W, strain hpr5, active compounds read low): 0.98
- normalized growth (locus YJL095W, strain BCK1 (second series), active compounds read low): 1
- normalized growth (locus YJL095W, strain BCK1, active compounds read low): 0.903 and 0.92
- normalized growth (locus YJL115W, strain asf1, active compounds read low): 1
- normalized growth (locus YJL129C, strain trk1, active compounds read low): 0.949
- normalized growth (locus YJL134W, strain LCB3, active compounds read low): 0.922 (active)
- normalized growth (locus YJL154C, strain vps35, active compounds read low): 0.97
- normalized growth (locus YJL164C, strain tpk1, active compounds read low): 0.983
- normalized growth (locus YJL166W, strain qcr8, active compounds read low): 0.974
- normalized growth (locus YJL168C, strain set2, active compounds read low): 0.931 (active)
- normalized growth (locus YJL187C, strain SWE1 (second series), active compounds read low): 0.916
- normalized growth (locus YJL187C, strain SWE1, active compounds read low): 0.984
- normalized growth (locus YJR043C, strain POL32, active compounds read low): 0.977
- normalized growth (locus YJR066W, strain TOR1, active compounds read low): 0.867
